# Results taken from PubChem BioAssay (NCATS).
# Records with an inconclusive call do not appear. A call without a number means that no potency is given here. Active and inactive are the calls of the source. Unless noted, the call rests on the fitted dose curve; in most records, active means well fitted curve in the direction sought with a large enough effect; inconclusive means small, poorly fitted or top-dose-only effect, or another doubt; inactive means no such curve, though single readings can be large; an effect the other way counts as inactive or inconclusive.
# Tests used:
# [1] = qHTS for differential inhibitors of proliferation of Plasmodium falciparum line Dd2 (AID 1882); conditions: Potency: Plasmodium falciparum Dd2 proliferation inhibition; series mostly up to 28.7 µM; further: potency means the concentration at half of the fitted maximal effect; nearly all actives have a fitted effect of over 65% in size
# Method in brief: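 Dd2-infected erythrocytes (0.3% parasitemia, 2.5% hematocrit final) incubated with compound 72 h at 37 C, 5% CO2; lysed with saponin/Triton buffer containing SYBR Green I, incubated overnight in the dark, then read by fluorescence (485/535 nm). Normalized to 0.29 uM artemisinin and DMSO.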
# [2] = Validation screen for inhibitors of Lassa infection (AID 463096; calls by dose curve); conditions: Lassa virus infection, cell-based; series mostly up to 46.1 µM
# [3] = molecular target: Cytochrome P450 2C9 (Homo sapiens) (UniProt P11712); assay: qHTS Assay for Inhibitors and Substrates of Cytochrome P450 2C9 (AID 883); conditions: recombinant CYP2C9, luciferin-H luminescence, 60 min; series mostly up to 57.1 µM; further: potency means the concentration at half of the fitted maximal effect; nearly all actives have a fitted effect of over 60% in size
# Method in brief: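 A luminogenic readout tracked human CYP2C9 (10nM) converting deoxyluciferin (100uM, at KM) in 25mM KPO4 during 60 min at 37C with regenerated NADPH. Values normalized to 57uM sulphaphenazole as complete inhibition.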
# [4] = molecular target: Cytochrome P450 2C19 (Homo sapiens) (UniProt P33261); assay: qHTS Assay for Inhibitors and Substrates of Cytochrome P450 2C19 (AID 899); conditions: recombinant CYP2C19, luciferin-H EGE luminescence; series mostly up to 57.1 µM; further: potency means the concentration at half of the fitted maximal effect; nearly all actives have a fitted effect of over 60% in size
# Method in brief: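 NADPH-dependent conversion of Luciferin-H EGE (10uM, at KM) by 5nM enzyme in 50mM KPO4, 60 min at 37C following 10 min compound preincubation. Stopped with luciferin detection buffer; luminescence read after 20 min.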
# [5] = Quantitative high throughput screen for delayed death inhibitors of the malarial parasite plastid, 96 hour incubation (AID 488745); conditions: Plasmodium falciparum growth; series mostly up to 28.7 µM; further: potency means the concentration at half of the fitted maximal effect; nearly all actives have a fitted effect of over 70% in size
# Method in brief: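 Infected erythrocytes were added to compound in Albumax-supplemented RPMI 1640 at 0.1% parasitemia and 2% hematocrit (final), incubated 96 h at 37 C under 5% CO2, then luciferase reagent was added and luminescence measured.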
# [6] = molecular target: Chromobox protein homolog 1 (Homo sapiens) (UniProt P83916); assay: qHTS Validation Assay for Inhibitors of HP1-beta Chromodomain Interactions with Methylated Histone Tails (AID 488953); conditions: HP1-beta chromodomain / methylated histone peptide binding assay; series mostly up to 114 µM; further: potency means the concentration at half of the fitted maximal effect; nearly all actives have a fitted effect of over 50% in size
# Method in brief: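 50 nM HP1-beta + 50 nM biotin-H3(1-18)K9me3, PBS pH 7.4, 0.01% Tween-20, 30 min RT; compound added, 30 min RT; AlphaScreen beads 10 ug/mL final, 30 min dark; luminescence read.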
# [7] = Validation screen for small molecules that induce genotoxicity in human embryonic kidney (HEK293T) cells expressing luciferase-tagged ELG1 (AID 493106); conditions: luminescence; series mostly up to 46.1 µM
# Method in brief: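 Luminescence from an ELG1-luciferase fusion serves as the read-out, rising when genetic stress elevates ELG1 protein. HEK293T reporter cells (2,000 per well) received 23 nL compound, incubated 16 hr at 37 °C, then ONE-Glo for 30 min at room temperature.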
# [8] = Inducers of the Endoplasmic Reticulum Stress Response (ERSR) in human glioma: Validation (AID 504836); conditions: human glioma cells, ER stress response reporter; series mostly up to 38.3 µM
# Method in brief: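 Stably transfected U87-MG human glioma cells carrying a GRP78-based luminescent sensor were seeded at 1000 cells/well, pin-dosed with compounds and incubated 16 h. Luciferase reagent was then added, and end-point luminescence was read after 10 min at room temperature.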
# [9] = molecular target: ATP-dependent 6-phosphofructokinase (Trypanosoma brucei brucei) (UniProt O15648); assay: qHTS Assay to Find Inhibitors of T. brucei phosphofructokinase: hit validation (AID 492961);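 further: luminescence reports ADP formed as PFK phosphorylates fructose-6-phosphate with ATP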; conditions: T. brucei PFK, ADP-Glo luminescence; series mostly up to 51.4 µM
# Method in brief: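 Percent activity derived from corrected luminescence, normalized between 0x and 1x enzyme controls, then fitted to concentration-response curves. Conditions: 1.25 nM PFK, 0.1 mM ATP, 0.5 mM F6P, 45 min RT.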
# AS120 = assay: qHTS profiling for inhibitors of Plasmodium falciparum proliferation (AID 504749); further: nearly all actives have a fitted effect of over 60% in size; conditions: P. falciparum in erythrocytes, SYBR Green DNA, 72 h; series mostly up to 28.7 µM
# Method in brief: (§1)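 Parasite proliferation within erythrocytes, 72 h exposure. Endpoint: SYBR Green I fluorescence after overnight lysis at room temperature. Controls: 0.29 uM artemisinin, DMSO.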
# ATS189 = assay: as above; conditions: P. falciparum in erythrocytes, SYBR Green DNA, 72 h; series mostly up to 28.7 µM
# Method in brief: as §1
# CP185 = assay: as above; conditions: P. falciparum in erythrocytes, SYBR Green DNA, 72 h; series mostly up to 28.7 µM
# Method in brief: as §1
# CP192 = assay: as above; conditions: P. falciparum in erythrocytes, SYBR Green DNA, 72 h; series mostly up to 28.7 µM
# Method in brief: as §1
# CP194 = assay: as above; conditions: P. falciparum in erythrocytes, SYBR Green DNA, 72 h; series mostly up to 28.7 µM
# Method in brief: as §1
# CP201 = assay: as above; conditions: P. falciparum in erythrocytes, SYBR Green DNA, 72 h; series mostly up to 28.7 µM
# Method in brief: as §1
# CP203 = assay: as above; conditions: P. falciparum in erythrocytes, SYBR Green DNA, 72 h; series mostly up to 28.7 µM
# Method in brief: as §1
# CP247 = assay: as above; conditions: P. falciparum in erythrocytes, SYBR Green DNA, 72 h; series mostly up to 28.7 µM
# Method in brief: as §1
# P94_40 = assay: as above; conditions: P. falciparum in erythrocytes, SYBR Green DNA, 72 h; series mostly up to 28.7 µM
# Method in brief: as §1
# PC49 = assay: as above; conditions: P. falciparum in erythrocytes, SYBR Green DNA, 72 h; series mostly up to 28.7 µM
# Method in brief: as §1
# TAB113 = assay: as above; conditions: P. falciparum in erythrocytes, SYBR Green DNA, 72 h; series mostly up to 28.7 µM
# Method in brief: as §1
# Chain of ATP-dependent 6-phosphofructokinase (Trypanosoma brucei brucei) (O15648 whole entry, looked up): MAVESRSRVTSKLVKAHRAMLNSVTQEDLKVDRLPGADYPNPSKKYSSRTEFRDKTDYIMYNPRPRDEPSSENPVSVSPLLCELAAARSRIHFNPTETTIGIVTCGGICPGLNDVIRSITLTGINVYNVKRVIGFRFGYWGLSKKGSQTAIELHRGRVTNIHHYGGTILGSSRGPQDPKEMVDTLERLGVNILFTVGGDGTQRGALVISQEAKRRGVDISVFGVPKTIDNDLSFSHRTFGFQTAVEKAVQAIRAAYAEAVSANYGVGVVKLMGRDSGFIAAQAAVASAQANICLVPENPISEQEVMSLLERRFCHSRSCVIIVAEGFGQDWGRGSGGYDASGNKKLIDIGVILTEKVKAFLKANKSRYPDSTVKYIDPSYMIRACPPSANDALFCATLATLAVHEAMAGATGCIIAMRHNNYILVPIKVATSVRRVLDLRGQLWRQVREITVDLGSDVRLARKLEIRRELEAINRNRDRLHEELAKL
# Chain of Cytochrome P450 2C19 (Homo sapiens) (P33261 whole entry, looked up): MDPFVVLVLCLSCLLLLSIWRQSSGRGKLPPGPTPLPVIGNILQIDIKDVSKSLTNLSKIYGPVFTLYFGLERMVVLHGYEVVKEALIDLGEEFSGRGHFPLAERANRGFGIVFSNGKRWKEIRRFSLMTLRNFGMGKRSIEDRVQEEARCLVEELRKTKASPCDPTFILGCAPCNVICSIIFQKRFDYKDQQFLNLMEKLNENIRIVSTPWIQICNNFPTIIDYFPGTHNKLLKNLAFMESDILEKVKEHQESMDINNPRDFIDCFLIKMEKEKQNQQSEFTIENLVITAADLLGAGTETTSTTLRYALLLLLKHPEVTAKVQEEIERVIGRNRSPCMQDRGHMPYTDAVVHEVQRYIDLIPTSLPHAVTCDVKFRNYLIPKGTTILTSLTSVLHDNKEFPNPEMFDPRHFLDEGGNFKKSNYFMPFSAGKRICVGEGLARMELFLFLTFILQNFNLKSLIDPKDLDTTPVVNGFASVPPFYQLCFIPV
# Chain of Cytochrome P450 2C9 (Homo sapiens) (P11712 whole entry, looked up): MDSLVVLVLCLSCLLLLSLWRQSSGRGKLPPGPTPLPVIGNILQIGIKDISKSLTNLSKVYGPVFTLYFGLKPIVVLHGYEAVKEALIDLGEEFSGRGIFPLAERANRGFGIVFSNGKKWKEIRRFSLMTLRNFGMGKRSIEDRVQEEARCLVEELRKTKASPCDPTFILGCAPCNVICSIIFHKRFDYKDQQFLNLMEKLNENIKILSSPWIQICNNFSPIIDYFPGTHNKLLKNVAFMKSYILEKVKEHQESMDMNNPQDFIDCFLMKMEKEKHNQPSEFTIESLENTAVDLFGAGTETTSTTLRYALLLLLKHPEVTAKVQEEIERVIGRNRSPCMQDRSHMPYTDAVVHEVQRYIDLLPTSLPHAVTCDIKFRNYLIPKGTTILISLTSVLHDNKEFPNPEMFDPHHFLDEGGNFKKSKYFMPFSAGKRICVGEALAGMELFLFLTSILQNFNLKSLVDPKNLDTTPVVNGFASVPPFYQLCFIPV
# Chain of Chromobox protein homolog 1 (Homo sapiens) (P83916 whole entry, looked up): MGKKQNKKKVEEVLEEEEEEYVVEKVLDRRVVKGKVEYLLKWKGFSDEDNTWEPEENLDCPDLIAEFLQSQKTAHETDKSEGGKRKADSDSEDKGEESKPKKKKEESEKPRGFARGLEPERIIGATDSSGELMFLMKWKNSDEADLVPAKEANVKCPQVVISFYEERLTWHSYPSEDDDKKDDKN
smiles,measurement,setting,value
CN1C[C@H](C(=O)N[C@]2(C)O[C@@]3(O)C4CCCN4C(=O)[C@H](Cc4ccccc4)N3C2=O)C[C@@H]2c3cccc4[nH]cc(c34)C[C@H]21 (stereo not given in full),Potency,[1],2.51 µM (active)
same,Potency,[2],inactive
S=C(S)N1CCCC1,Potency,[3],2 µM (active)
same,Potency,[4],3.98 µM (active)
same,Potency,[1],7.94 µM (active)
same,Potency,[5],5.86 µM (active)
same,Potency,[6],44.7 µM (active)
same,outcome,[7],inactive
same,outcome,[8],inactive
COc1cc(OC)c(/C=C2/C(=O)Nc3ccccc32)c(OC)c1,Potency,[6],31.6 µM (active)
same,outcome,[7],inactive
same,outcome,[8],inactive
CC(=O)O[C@H]1C[C@@H]2CCC3C(CC[C@@]4(C)[C@H]3C[C@H]([N+]3(C)CCCCC3)[C@@H]4OC(C)=O)[C@@]2(C)C[C@@H]1[N+]1(C)CCCCC1 (stereo not given in full),Potency,[2],inactive
same,Potency,[5],13.1 µM (active)
C#CCN(C)[C@@H](C)Cc1ccccc1,Potency,[9],inactive
same,Potency,AS120,inactive
same,Potency,ATS189,inactive
same,Potency,CP185,inactive
same,Potency,CP192,inactive
same,Potency,CP194,inactive
same,Potency,CP201,inactive
same,Potency,CP203,inactive
same,Potency,CP247,inactive
same,Potency,P94_40,inactive
same,Potency,PC49,inactive
same,Potency,TAB113,inactive
C[C@@]12CC[C@H]3[C@@H](CC[C@@H]4C[C@H]5S[C@H]5C[C@]43C)[C@H]1CC[C@H]2O,Potency,[3],0.005 µM (active)
same,Potency,[4],0.0631 µM (active)
same,Potency,[9],inactive
same,Potency,AS120,inactive
same,Potency,ATS189,inactive
same,Potency,CP185,inactive
same,Potency,CP192,inactive
same,Potency,CP194,inactive
same,Potency,CP201,inactive
same,Potency,CP203,inactive
same,Potency,CP247,inactive
same,Potency,P94_40,inactive
same,Potency,PC49,inactive
same,Potency,TAB113,inactive
